Publication PMC5540273 (PLoS ONE, 2017)

Columns and labels:
Conditions in all cases: concentration: 1 μM, replicates: in singlicate; n = 1
PIP5K1A = test system: PIP5K1A
PIP5K1C = test system: PIP5K1C
PIP5K2B = test system: PIP5K2B
PIP5K2C = test system: T1, PIP5K2C
T1 construct: gene PIP4K2C

PKAC-alpha = test system: T2, PKAC-alpha
T2 construct: gene PRKACA

PKAC-beta = test system: T3, PKAC-beta
T3 construct: gene PRKACB

PKMYT1 = test system: PKMYT1
PKN1 = test system: PKN1
PKN2 = test system: PKN2
PLK1 = test system: PLK1
PLK2 = test system: PLK2
PLK3 = test system: PLK3
PLK4 = test system: PLK4
PRKCD = test system: PRKCD
PRKCE = test system: PRKCE
PRKCH = test system: PRKCH
PRKCI = test system: PRKCI
PRKCQ = test system: PRKCQ
PRKD1 = test system: PRKD1
PRKD2 = test system: PRKD2
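Also: KINOMEscan kinase panel screen.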

Row | SMILES | %Inh (PIP5K1A) | %Inh (PIP5K1C) | %Inh (PIP5K2B) | %Inh (PIP5K2C) | %Inh (PKAC-alpha) | %Inh (PKAC-beta) | %Inh (PKMYT1) | %Inh (PKN1) | %Inh (PKN2) | %Inh (PLK1) | %Inh (PLK2) | %Inh (PLK3) | %Inh (PLK4) | %Inh (PRKCD) | %Inh (PRKCE) | %Inh (PRKCH) | %Inh (PRKCI) | %Inh (PRKCQ) | %Inh (PRKD1) | %Inh (PRKD2)
1 | COc1ccc(-c2coc3ccc(-c4nnc(SCc5ccc(OC)c(C(F)(F)F)c5)o4)cc23)cc1 | 0% | 0% | 4% | 0% | 15% | 3% | 17% | 24% | 3% | 0% | 15% | 14% | 8% | 9% | 0% | 0% | 0% | 0% | 0% | 0%
2 | C[C@@H]1CC[C@@H](C(=O)Nc2ccccc2)CN1c1cc(-c2ccc3c(N)n[nH]c3c2)nc(N)n1 [GSK2286062] | 0% | 18% | 3% | 4% | 0% | 0% | 16% | 0% | 0% | 0% | 0% | 0% | 0% | 9% | 6% | 14% | 15% | 0% | 0% | 23%
3 | c1ccc(Oc2ccc(Nc3ccnc4cc(-c5ccc(CNCCN6CCOCC6)o5)ccc34)cc2)nc1 [GW567145] | 62% | 71% | 21% | 57% | 0% | 0% | 0% | 0% | 0% | 0% | 0% | 0% | 43% | 0% | 12% | 4% | 39% | 4% | 0% | 13%
4 | Clc1ccc(-c2nn3ncccc3c2-c2ccnc(Nc3ccc4c(c3)OCCO4)n2)cc1 [GW829116] | 17% | 0% | 0% | 43% | 24% | 0% | 2% | 0% | 0% | 0% | 0% | 7% | 2% | 0% | 1% | 0% | 0% | 22% | 0% | 1%
5 | Cl.Cl.NCC(C(=O)Nc1cc(Br)c(-c2ccnc3[nH]ccc23)s1)c1ccccc1 (stereo not shown) [GSK1269851] | 55% | 38% | 74% | 1% | 97.2% | 93.6% | 0% | 100% | 15% | 0% | 16% | 2% | 0% | 70% | 58% | 63% | 26% | 73% | 0% | 0%
6 | CN(C)S(=O)(=O)c1cc(-c2ccc3nccc(-c4cccc(S(N)(=O)=O)c4)c3c2)cnc1N [GSK1669921] | 0% | 36% | 21% | 85% | 3% | 10% | 0% | 57% | 0% | 33% | 2% | 0% | 0% | 0% | 15% | 29% | 7% | 10% | 0% | 0%
7 | COc1ccc(CNC(=O)NC2CCN(c3ccnc(Nc4ccc(F)cc4)n3)CC2)cc1 [GSK1379788] | 5% | 57% | 4% | 9% | 0% | 0% | 0% | 0% | 0% | 0% | 0% | 0% | 0% | 0% | 0% | 0% | 0% | 0% | 5% | 6%
8 | COC(=O)Nc1nc2cc(Oc3ccc(NC(=O)Nc4cc(C(F)(F)F)ccc4F)cn3)ccc2[nH]1.Cl.Cl [GW681170] | 9% | 61% | 12% | 19% | 0% | 0% | 5% | 15% | 15% | 0% | 0% | 0% | 55% | 0% | 12% | 14% | 26% | 0% | 0% | 9%
